The results in this text go back to PubChem BioAssay (EPA / NIEHS).

Read-out in experiment [1]: Collagen I, COL1A1 (gene 1277)
Description: BSK_MyoF_CollagenI: BioMAP Diversity Plus: MyoF Assay for Collagen I Biomarker Activity (AID 2284238). Particulars: primary human lung fibroblasts. Put shortly:
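Primary human lung fibroblasts (MyoF system) treated 24 h; Collagen I quantified by ELISA and fitted in positive direction against DMSO. Parallel SRB total-protein staining assessed overt cytotoxicity.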

Read-out in experiment [2]: Interleukin 17F (IL17F), IL17F (gene 112744)
Kind of experiment: BSK_BT_xIL17F: BioMAP Diversity Plus: BT Assay for Interleukin 17F (IL17F) Biomarker Activity (AID 2284243). Particulars: primary human B cells with PBMC. The method in brief:
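Human PBMC co-cultured with B cells, compound exposure 24 h; secreted IL-17F quantified by Luminex xMAP, referenced to DMSO control. PBMC viability measured in parallel by Alamar Blue reduction.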

Read-out in experiment [3]: Actin alpha 1 (ACTA1), ACTA1 (gene 58)
Description: BSK_MyoF_ACTA1: BioMAP Diversity Plus: MyoF Assay for Actin alpha 1 (ACTA1) Biomarker Activity (AID 2284244). The conditions noted are these: primary human lung fibroblasts. Put shortly:
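ELISA read-out of a-SMA in primary human lung fibroblast cultures, 24 h post-dosing. Activity scored in the positive direction versus DMSO baseline.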

Read-out in experiment [4]: Interleukin 2 (IL2), IL2 (gene 3558)
Description: BSK_BT_xIL2: BioMAP Diversity Plus: BT Assay for Interleukin 2 (IL2) Biomarker Activity (AID 2284245). The conditions noted are these: primary human B cells with PBMC. The method in brief: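 Readout: supernatant IL-2 via Luminex xMAP after 24 h chemical dosing of a B cell/PBMC primary human co-culture. DMSO serves as negative control and baseline; increases in signal were fitted.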

Read-out in experiment [5]: Collagen IV, COL4A1 (gene 1282)
Description: BSK_MyoF_CollagenIV: BioMAP Diversity Plus: MyoF Assay for Collagen IV Biomarker Activity (AID 2284247). The conditions noted are these: primary human lung fibroblasts. The method in brief: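 ELISA read-out of Collagen IV in lung fibroblast cultures, 24 h post-dosing; gain of signal relative to DMSO vehicle baseline defines activity.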

Read-out in experiment [6]: Plasminogen activator inhibitor-1 (PAI1), SERPINE1 (gene 5054)
Kind of experiment: BSK_MyoF_PAI1: BioMAP Diversity Plus: MyoF Assay for Plasminogen activator inhibitor-1 (PAI1) Biomarker Activity (AID 2284256).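 As to outcome: PAI-1 read 24 h after compound addition.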 Particulars: primary human lung fibroblasts. The method in brief:
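Primary human lung fibroblasts treated with chemical for 24 h; PAI-1 levels quantified by ELISA relative to DMSO. Cytotoxicity was assessed in parallel cultures by SRB total-protein staining (0.1% SRB after 10% TCA fixation, 560 nm).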

Calls of active or inactive are those of the source. The calls were made as follows: active = hit-call score of the fitted dose curve at least 0.9, where 1 is the maximum; inactive = score below 0.9.

`CCOP(=S)(S)OCC`: the outcome in experiment [1], in experiment [2], in experiment [3], in experiment [4], in experiment [5] and in experiment [6] was inactive.
Broadly, the AC50 is the concentration giving half of the maximal activity seen. With `CCOP(=S)(OCC)SCn1nnc2ccccc2c1=O`, the outcome in experiment [1], in experiment [3], in experiment [4], in experiment [5] and in experiment [6] was inactive. For the same compound, the concentration at half-maximal activity (AC50) in experiment [2] was 24 µM (active).
For `CCCCC(CC)COC(=O)c1c(Br)c(Br)c(Br)c(Br)c1C(=O)OCC(CC)CCCC` (centres undefined), the outcome in experiment [1], in experiment [2], in experiment [3], in experiment [4], in experiment [5] and in experiment [6] was inactive.
`Cc1c([N+](=O)[O-])cc2c(c1[N+](=O)[O-])C(C)(C)CC2(C)C`: the outcome in experiment [1], in experiment [3] and in experiment [6] was inactive. Besides, the AC50 is 20 µM (active) in experiment [2], 20 µM (active) in experiment [4] and 5.8 µM (active) in experiment [5].
Regarding `O=P(OCC(Br)CBr)(OCC(Br)CBr)OCC(Br)CBr` (centres undefined), the result in experiment [1], in experiment [3], in experiment [5] and in experiment [6] was inactive. Also, the AC50 in experiment [2] and in experiment [4] was 27.7 µM (active) throughout.
As for `O=c1ssc(Cl)c1Cl`, the AC50 was 7.5 µM (active) in experiment [1]; 6.3 µM (active) in experiment [2]; 6.24 µM (active) in experiment [3]; 6.44 µM (active) in experiment [4]; 7.41 µM (active) in experiment [5]; 11.1 µM (active) in experiment [6].
`CC(C)Nc1ccc(Nc2ccccc2)cc1`: the concentration at half-maximal activity (AC50) is 26 µM (active) in experiment [1]; 4.55 µM (active) in experiment [2]; 22.7 µM (active) in experiment [3]; 5.05 µM (active) in experiment [4]; 20 µM (active) in experiment [5]; 30.6 µM (active) in experiment [6].
Turning to `Nc1ccc([N+](=O)[O-])cc1Cl`, the outcome in experiment [1], in experiment [2], in experiment [3], in experiment [4], in experiment [5] and in experiment [6] was inactive.
`CCOP(=S)(NC(C)C)Oc1ccccc1C(=O)OC(C)C` (centres undefined): the result in experiment [1], in experiment [3], in experiment [5] and in experiment [6] was inactive. Besides, the AC50 in experiment [2] is 28.7 µM (active); in experiment [4], 20 µM (active).
